Bioassay records deposited in PubChem BioAssay by National Center for Advancing Translational Sciences (NCATS).
Shown are actives, neighbours in structure and some others; about 21% of the full set was active somewhere.
Shiga inhibitor – inhibitors of Shiga toxin in Vero cells. Vero cells, Shiga toxin protein synthesis inhibition reporter. inhibition, % at 38.7 µM. 290,000 tested, 9.2% active. AID 2315; in the data active = inhibition mostly above about 28%, no sharp cut-off; inactive = mostly below about 43%; note: 0% is about no effect
Cycloheximide cs – counter-screen for Shiga toxin inhibitors: cycloheximide protein synthesis inhibition. cell reporter, cycloheximide protein synthesis inhibition counterscreen. max response, %. 300,000 tested, 12% active; in the data active = max response mostly above about 13%, no sharp cut-off; inactive = mostly below about 14%; note: read at 38.3 µM for the half of the compounds with a filed dose; 0% is about no effect
AMA1-RON2 inh – AMA1-RON2 (P. falciparum) interaction inhibition. AlphaScreen AMA1-biotinylated RON2 peptide binding. Potency, µM (titrated, usually from 58.2 µM), for inactives: at the top dose activity change, negative = inhibition, usual class: inhibitors. 360,000 tested, 0.2% active. AID 720542;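 note: potency is the fitted concentration of half-maximal effect; 0% = vehicle wells and -100% = peptide control; nearly all actives have a fitted effect of over 45% in size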
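AMA1 (3D7) with his tag at 25 nM final met compounds first, then biotinylated RON2 peptide at 25 nM; detection used donor plus acceptor beads, 10 µg/mL apiece, read by AlphaScreen after 30 min at room temperature.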
Pf growth 96h – inhibits malaria parasite growth, 96 h. P. falciparum luciferase reporter growth, 96 h. 320,000 tested, 6.9% active. Potency, µM (doses to about 28.7 µM), for the others: top-dose activity change, negative = inhibition, actives largely listed as inhibitors. AID 504834; note: potency is the fitted concentration of half-maximal effect; % is set by controls: 0 for no effect and ±100 for the full control effect
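P. falciparum expressing integrated firefly luciferase, in erythrocytes at 2% hematocrit, 0.05% parasitemia, incubated with compounds 96 h at 37 C, 5% CO2. Growth inhibition read as loss of luminescence; two-generation exposure targets delayed-death apicoplast inhibitors.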
HCV inhibitor – inhibitors of hepatitis C virus infection. Huh7.5.1 HCVcc-Cre infection, luciferase reporter, 44 h. Potency, µM (doses to about 41.8 µM), for the others: at the top dose activity change, negative = inhibition, actives largely listed as inhibitors. 340,000 tested, 3.4% active. AID 651820; note: potency is the fitted concentration of half-maximal effect; % is set by controls: 0 for no effect and ±100 for the full control effect
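After 44 h co-culture of compound, cells and HCVcc-Cre (~0.5 moi), substrate is added for 15 min at room temperature and luciferase measured over 15 sec. Cells were seeded at 1,000/well and pre-cultured 4 h.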
Pf growth 48h – P. falciparum growth inhibition at 48 hours (one generation); 310,000 tested, 5.9% active; Potency, µM (doses to about 28.7 µM), for the others: at the highest dose activity change, negative = inhibition, hits mostly inhibitors; P. falciparum luciferase growth in erythrocytes, 48 h; AID 504832; note: potency is the fitted concentration of half-maximal effect; % is set by controls: 0 for no effect and ±100 for the full control effect
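Luciferase-expressing P. falciparum in infected erythrocytes (2% hematocrit, 0.1% parasitemia final) in RPMI 1640/0.5% Albumax were exposed to compound for 48 hours at 37 C, 5% CO2; growth read as luminescence.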
* = called active by the depositor; [ ] = remark or other dose. Unless noted, calls come from the whole dose curve; as a rule, active = well fitted curve in the direction sought with a large enough effect; inconclusive = small, poorly fitted or top-dose-only effect, or another doubt; inactive = no such curve, though single readings can be large; an effect the other way counts as inactive or inconclusive.

Screening Cc1ccc(NC(=O)C2CCCN(S(=O)(=O)c3c(C)noc3C)C2)cc1F (configuration not stated) returned Shiga inhibitor 2.5, Cycloheximide cs -3.0, AMA1-RON2 inh 57.8%, Pf growth 96h 2.33µM*, HCV inhibitor -4.4% and Pf growth 48h inconclusive.
`CCc1ccc(N2C(=O)CN(Cc3cccs3)C2=S)cc1` gave Shiga inhibitor 12.2, Cycloheximide cs 28.1*, AMA1-RON2 inh 3.0%, Pf growth 96h -6.2%, HCV inhibitor -5.2% and Pf growth 48h 1.6%.
`COc1ccc(COCC(O)CN2CCN(S(=O)(=O)c3ccc(C(C)C)cc3)CC2)cc1` (configuration not stated) gave AMA1-RON2 inh -15.6%, Pf growth 96h inconclusive, HCV inhibitor inconclusive and Pf growth 48h inconclusive.
For O=C(NC(=S)N1CCOCC1)c1cn(-c2ccccc2)nc1-c1ccc(F)cc1 the results were AMA1-RON2 inh 72.9%[11.6 µM], Pf growth 96h 11.7µM*, HCV inhibitor 0.0% and Pf growth 48h inconclusive.
`Cc1occc1-c1nnc(SCC(=O)N2CCCC(C)C2)o1` (configuration not stated) gave AMA1-RON2 inh 3.6%, Pf growth 96h inconclusive, HCV inhibitor 12.2% and Pf growth 48h -18.9%.
For Cc1onc(-c2ccccc2Cl)c1C(=O)NCc1nnnn1-c1ccc(F)cc1 the results were AMA1-RON2 inh 9.4%, Pf growth 96h inconclusive, HCV inhibitor -3.9%[8.37 µM] and Pf growth 48h inconclusive.
COCCN(C(=O)COC(=O)/C=C/c1ccc2ccccc2n1)c1c(N)n(Cc2ccccc2)c(=O)[nH]c1=O was read as Shiga inhibitor 36.4, Cycloheximide cs 11.0*, AMA1-RON2 inh -8.1%, Pf growth 96h inconclusive and Pf growth 48h inconclusive.
For Cc1ccc2nc(-c3cccc(SC4CCCCC4)c3)c(NC3CCCCC3)n2c1 the results were AMA1-RON2 inh -0.4% and HCV inhibitor 17.1%.
For O=C(Nc1ccc(S(=O)(=O)NCCc2ccccc2)cc1)c1ccc(Br)o1 the results were Shiga inhibitor -6.5, Cycloheximide cs -1.3, AMA1-RON2 inh 9.3%, HCV inhibitor inconclusive and Pf growth 48h inconclusive.
For O=C(NCc1ccco1)C(c1ccco1)N(CCc1ccccc1)C(=O)Cn1nnc2ccccc21 (configuration not stated) the results were Shiga inhibitor 17.9, Cycloheximide cs 7.4, AMA1-RON2 inh -3.6%, Pf growth 96h 2.33µM*, HCV inhibitor -9.9% and Pf growth 48h inconclusive.
Screening Cc1ccccc1C(=O)NC1CCN(C(=O)Nc2ccccc2Cl)CC1 returned Shiga inhibitor 7.6, Cycloheximide cs 1.1, AMA1-RON2 inh 0.0%, Pf growth 96h -17.7%, HCV inhibitor -18.3% and Pf growth 48h 35.3%.
COc1cc(-c2nc3cnccn3c2Nc2ccc(C(C)C)cc2)ccc1O was read as Shiga inhibitor 73.1*, Cycloheximide cs 28.8*, AMA1-RON2 inh -2.6%, HCV inhibitor inconclusive and Pf growth 48h inconclusive.
CCN(CC)CC(=O)Nc1c(C)cc(C(C)(C)C)cc1C was read as Shiga inhibitor 39.6*, Cycloheximide cs 32.0*, AMA1-RON2 inh 11.9%, Pf growth 96h 59.4%, HCV inhibitor -19.3% and Pf growth 48h -5.6%.
Cc1ccc(-c2nc3ccc(Br)cn3c2Cc2ccccc2)cc1 was read as AMA1-RON2 inh 1.7%.
`COc1ccc2cc3cc(C(=O)NCCN4CCc5ccccc5C4)sc3nc2c1` gave Shiga inhibitor 46.6*, Cycloheximide cs 21.4*, AMA1-RON2 inh 0.3%, Pf growth 96h 2.62µM*, HCV inhibitor 10.5% and Pf growth 48h inconclusive.
`O=S(=O)(Nc1ccc(N2CCOCC2)cc1)c1cccs1` gave Shiga inhibitor 12.4, Cycloheximide cs 10.1, AMA1-RON2 inh -18.4%, Pf growth 96h 39.9%, HCV inhibitor 3.2% and Pf growth 48h 0.5%.
Screening COc1cc(C(=O)Oc2ccc3c(c2)OCC3=O)cc(OC)c1OC returned Shiga inhibitor -11.7, Cycloheximide cs -2.3, AMA1-RON2 inh 7.1%, Pf growth 96h inconclusive, HCV inhibitor -20.9% and Pf growth 48h 33.6%.
`Cc1c(F)c(N2CCNC(C)C2)cc2c1c(=O)c(C(=O)O)cn2C1CC1` (configuration not stated) gave Pf growth 96h 6.75µM* and Pf growth 48h -18.9%.
For CN(C)S(=O)(=O)Nc1cc(F)cc(F)c1 the results were Shiga inhibitor 2.5, Cycloheximide cs 1.6, AMA1-RON2 inh -0.5%, Pf growth 96h 33.9%, HCV inhibitor 5.7% and Pf growth 48h 34.3%.
O=CN1CCN(C(=S)Nc2ccc(OC(F)F)cc2)CC1 was read as Shiga inhibitor -3.1, Cycloheximide cs 1.5, AMA1-RON2 inh -0.8%, Pf growth 96h 10.4%, HCV inhibitor 4.7% and Pf growth 48h -8.9%.
CN1CCN(c2ccccc2NC(=O)c2sc3ccccc3c2Cl)CC1 was read as Shiga inhibitor 26.3, Cycloheximide cs -4.4, AMA1-RON2 inh -9.3%, Pf growth 96h 82.3%, HCV inhibitor 12.6µM* and Pf growth 48h inconclusive.
Screening CCCOc1ncnc2c1[nH]c1ccccc12 returned Shiga inhibitor 59.6, Cycloheximide cs 42.3*, AMA1-RON2 inh -0.6%, Pf growth 96h 65.2%, HCV inhibitor inconclusive and Pf growth 48h 67.9%.
Screening COc1ccc(CCNC(=O)c2ccc3nc(N4CCCCC4)sc3c2)cc1OC returned Shiga inhibitor 34.4*, Cycloheximide cs 22.1*, AMA1-RON2 inh -9.0%, Pf growth 96h 7.9%, HCV inhibitor inconclusive and Pf growth 48h inconclusive.
For COCC1CCCCN1C(=O)c1ccc2oc(CCCc3ccccc3)nc2c1 (configuration not stated) the results were Shiga inhibitor 61.2*, Cycloheximide cs 36.8*, AMA1-RON2 inh -13.3%, Pf growth 96h -7.6%, HCV inhibitor inconclusive and Pf growth 48h inconclusive.
O=S1(=O)CC(N2CCSCC2)CN1Cc1cn(Cc2cccc(C(F)(F)F)c2)nn1 (configuration not stated) was read as AMA1-RON2 inh -3.4%.
`COc1ccccc1C(=O)NCCC(=O)Nc1ccc(S(=O)(=O)Nc2ncccn2)cc1` gave AMA1-RON2 inh -9.0%, Pf growth 96h -28.3%, HCV inhibitor 6.8% and Pf growth 48h inconclusive.
`Cc1ccc(SCc2cc(=O)[nH]c(/N=C(\N)Nc3ccccc3Sc3ccccc3)n2)cc1` gave Shiga inhibitor 2.1, Cycloheximide cs -1.0, AMA1-RON2 inh -7.1%, Pf growth 96h 10.4µM*, HCV inhibitor 14.6% and Pf growth 48h inconclusive.
`Nc1ccc(S(=O)(=O)c2ccc(N3CCOCC3)c(N)c2)cc1` gave AMA1-RON2 inh 0.0%.
